Myeloid diff MLP: compounds promoting myeloid differentiation; ER-HoxA9 myeloid progenitors, lysozyme-GFP differentiation, flow cytometry; calls only at 10 µM; 360,000 compounds, 1% hits;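 active means normalized GFP-positive differentiation at or above the plate's own cutoff, the solvent-only control mean plus 3 SD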;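 further: cells exposed to compound for four days before flow analysis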
SKN-1 block: C. elegans SKN-1 inhibition. C. elegans VP596 Pgst-4::GFP/RFP ratio, acrylamide-induced, 24 h. inhibition, % at 21.8 µM. 360,000 compounds, 0.49% hits. AID 624304;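 active means interference check ratio from 0.5 to 1.5 plus GFP to RFP signal ratio inhibition reaching or exceeding a fixed threshold, cut at about 30% in these data, passing the limit was not always enough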
M1 ag: human M1 muscarinic receptor agonism. P11229. CHO-K1 hM1, Fluo-8 calcium fluorescence, agonist mode; 0% DMSO, 100% acetylcholine EC100. activation, % at 3 µM. 360,000 compounds, 0.33% hits. AID 588814;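 active means activation above the run's mean compound activation plus 3 SD, cut at about 16% in these data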;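 further: peak over basal fluorescence ratio within a 140 s kinetic read after compound addition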
M1 antag: human CHRM1 antagonism; P11229; CHO-K1 hM1, Fluo-8 calcium fluorescence, ACh EC80 antagonist; inhibition, % at 3 µM; 360,000 compounds, 1.3% hits;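 active means percent inhibition above its own plate's cutoff, namely the mean of that plate's compound wells plus 3 SD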;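 further: peak over basal fluorescence ratio during 140 s after agonist addition; 0% = ACh EC80 plus DMSO and 100% = DMSO alone without agonist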
CHRM1 PAM: human CHRM1 positive allosteric modulation. activation, % at 3 µM. P11229. CHO-K1 hM1, Fluo-8 calcium fluorescence, ACh EC20; 0% = ACh EC20, 100% = maximal ACh. 360,000 compounds, 0.088% hits; in the data active means activation above about 19%, passing the limit was not always enough
ATG4B inh: blocks human ATG4B protease cleavage of LC3 substrate; inhibition, % at 8.33 µM; 340,000 compounds, 0.51% hits; ATG4B cleavage of LC3-PLA2, NBD-HPC fluorescence, 1 h; in the data active means inhibition above about 40%
Target sequence (Q9Y4P1 whole entry, looked up): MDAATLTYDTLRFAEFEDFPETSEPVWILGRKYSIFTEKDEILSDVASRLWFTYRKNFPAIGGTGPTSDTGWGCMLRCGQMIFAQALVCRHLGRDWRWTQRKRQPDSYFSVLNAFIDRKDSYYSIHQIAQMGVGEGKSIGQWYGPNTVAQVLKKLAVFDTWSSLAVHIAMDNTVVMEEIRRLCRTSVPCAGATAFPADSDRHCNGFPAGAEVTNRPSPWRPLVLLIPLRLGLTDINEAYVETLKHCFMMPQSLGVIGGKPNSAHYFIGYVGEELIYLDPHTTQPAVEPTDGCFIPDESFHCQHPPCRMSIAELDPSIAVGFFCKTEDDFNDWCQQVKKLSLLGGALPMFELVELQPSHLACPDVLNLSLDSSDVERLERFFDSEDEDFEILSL
* marks the source's active call; other numbers are inactive results; i = inactive; . = not tested or not shown; + = active, no number; ! = not confirmed by another sample. Most compounds without a hit are left out; they make up all but 3.5% or so of the library.

SMILES	Myeloid diff MLP	SKN-1 block	M1 ag	M1 antag	CHRM1 PAM	ATG4B inh
COc1ccc(N(C(=O)CNC(=O)c2ccco2)C(C(=O)NC2CCCC2)c2cccnc2)cc1 (centres undefined)	i	-7	-1	-4	5	-4
Cc1cc(OCC(=O)Nc2ccncc2)c(C)cc1Br	i	-17	4	37*	-19	-1
CC1(C(=O)Nc2cnc3ccccc3c2)CCN1Cc1ccc(-c2ccccc2)o1 (centres undefined)	i	-14	-4	3	-7	.
O=C(CCc1ccc(O)cc1)NN=Cc1ccc2c(c1)OCO2	+	19	-2	-3	5	.
CN1C(=O)/C(=C/c2ccc(O)c([N+](=O)[O-])c2)NC1=S	i	8	-5	-2	3	-4
CC1Sc2ccc(S(=O)(=O)CCC(=O)N3CCN(c4cccc(Cl)c4)CC3)cc2NC1=O (centres undefined)	i	-3	3	46*	-16	-14
COc1ccc(-c2c(C)c3ccc(O)cc3oc2=O)cc1OC	i	-2	-1	-4	1	-6
Cc1ccc(CSc2nc3ccccc3cc2C=O)cc1	i	42*	-5	-13	2	5
Cc1ccccc1-n1c(SCC(=O)c2c(N)n(C)c(=O)n(C)c2=O)nnc1-c1cccnc1	i	4	-10	-8	6	-15
COc1ccc(OC)c(S(=O)(=O)n2nnc3ccccc32)c1	i	5	-3	-5	4	1
CC(C)C(OC(=O)CN1C(=O)c2ccccc2C1=O)C(=O)NC1CCCC1 (centres undefined)	i	-1	0	-15	7	0
Cn1c(SCc2ccccc2)nc(N)c(N=O)c1=O	i	21	-4	-7	2	-19
CC(=O)Nc1ccc(CN2CCN(C3CCCCC3)C(CCO)C2)cc1 (centres undefined)	i	-3	-6	24*	-12	13
O=c1[nH]n(-c2ccccc2)c(=O)cc1Cl	i	13	-1	-10	5	-7
CN=c1scc(C)n1/N=C/c1cc(Br)c(O)c(OC)c1	i	1	-5	-9	5	-2
C[C@@H]1CN([C@H](C)CO)C(=O)CCCn2nncc2CO[C@H]1CN(C)Cc1ccc(Oc2ccccc2)cc1	i	13	-11	54*	-32	.
COCCn1c(SCC(=O)Nc2cccc(C)c2)nnc1C(C)C	i	37*	0	-3	3	9
COC1=C(Nc2ccc(O)cc2)C(=O)c2ccccc2C1=O	+	6	-8	-14	13	-6
O=C(CSc1ncnc2nc[nH]c12)N1CCN(c2ccccc2)CC1	+	16	-6	-9	11	-1
Cc1ccc(Cn2cccc(-c3nc4ccccc4s3)c2=O)cc1	i	6	0	-10	12	-3
CC(=O)NS(=O)(=O)c1ccc(Nc2ccc([N+](=O)[O-])c3nonc23)cc1	i	35*	-1	-4	4	5
O=C(OCc1ccccc1)N1CCC2CC1c1ccc(Cl)cc12 (centres undefined)	+	-1	6	-3	6	.
C[C@H](CO)N1C[C@H](C)[C@H](CN(C)C(=O)Nc2ccc(C(F)(F)F)cc2)Oc2ncc(-c3cccnc3)cc2C1=O	i	-6	-6	16	-5	.
Cc1ccc(CNC(=S)NC2CCCCC2)cc1	i	10	-4	-1	4	14
O=C(NC1CCCCC1)C1c2ccccc2OCC(=O)N1Cc1ccccn1 (centres undefined)	i	9	.	.	.	.
SMILES	Myeloid diff MLP	SKN-1 block	M1 ag	M1 antag	CHRM1 PAM	ATG4B inh
CN(N)c1nc(C(F)(F)F)nc2ccccc12	+	12	-5	-5	4	0
Cc1cccc(CSC2=NCCN2S(=O)(=O)c2ccc(F)cc2)c1	i	4	-2	39*	-16	-1
Cc1ncc(CO)c2cc(S(=O)(=O)c3ccc(F)cc3)c(=O)oc12	i	16	-1	23*	-13	-4
CCCCN1C(=O)C(CC(=O)NCCc2ccccn2)CC(C(=O)N(C(C)C)C(C)C)=C1C (centres undefined)	i	-2	2	3	10	.
COc1ccc(C2=NOC(Cn3c(Cc4ccc(Cl)cc4)nc4c3c(=O)n(C)c(=O)n4C)C2)cc1 (centres undefined)	i	3	0	31*	-9	-8
COc1ccc(OC)c(S(=O)(=O)NCC(=O)NC2CCCCCC2)c1	i	3	-4	0	-2	-6
NNC(=O)c1sc(-c2ccc(Cl)cc2)cc1N	+	7	2	-1	7	6
CCc1ccccc1OCC(=O)Nc1ccc(N2CCCC2)cc1C	+	7	-8	20	-18	12
C[C@H](CO)N1C[C@H](C)[C@@H](CN(C)C(=O)Nc2ccc(C(F)(F)F)cc2)Oc2c(NC(=O)Nc3ccc(C(F)(F)F)cc3)cccc2C1=O	i	1	0	-1	3	-7
CCc1ccc(-c2nc(CS(=O)CC(=O)NC3CCCCCC3)c(C)o2)cc1 (centres undefined)	i	30	-7	-17	18	9
CC1CN(C(=O)c2ccc(NS(=O)(=O)c3ccc(C(C)(C)C)cc3)cc2)CC(C)O1 (centres undefined)	i	6	39*	19	-3	4
COCCNc1nc2c(c(=O)n(Cc3cccc(Br)c3)c(=O)n2C)n1C	i	16	-5	0	3	13
CN(c1ccc(C(=O)Nc2ccc3c(c2)OCCO3)cc1)S(C)(=O)=O	+	11	-2	2	0	-8
CC1=C/C(=N\OC(=O)/C=C/c2ccccc2)C(C)=CC1=O	+	0	1	0	11	3
O=C(c1ccccn1)N1CCN(S(=O)(=O)c2ccc3ccccc3c2)CC1	i	9	-3	-4	3	-3
Fc1ccc(CSc2ncnc3ccccc23)cc1	i	62*	-2	-6	3	7
COc1cc(OC)c(S(=O)(=O)N2CCOCC2)cc1S(=O)(=O)N1CCOCC1	i	-4	1	-7	12	-5
CCCc1cc(=O)[nH]c(SCC(=O)Nc2cccc(S(=O)(=O)N3CCOCC3)c2)n1	i	14	-6	-12	12	5
COCc1cc(C)nc(SCC[N+](C)(C)CC(=O)c2ccc(Br)cc2)c1C#N	i	-7	-8	70*	-26	2
Cc1nc(/N=C\c2ccc(N(C)C)cc2)sc1C	+	15	-4	1	1	8
COc1ccc(CNC(=O)[C@@H]2CC=C[C@@H]3CCN(Cc4ccc(Cl)c(Cl)c4)C(=O)[C@@H]32)cc1	i	16	-2	-4	10	-10
CSc1cccc(NC(=O)C2C3C=CC4(O3)C2C(=O)N(CCN2CCOCC2)C4C(=O)NC2CCCCC2)c1 (centres undefined)	i	37*	-4	24	-11	2
N#Cc1c(N)n(-c2ccccc2N)c2nc3ccccc3nc12	i	1	-3	-14	15	-13
CC1CNCCN1S(=O)(=O)c1cccc2cnccc12 (centres undefined)	i	-14	42*!	-3	-19	-2
O=[N+]([O-])c1cccnc1N1CCC(c2cc(-c3cccc(C(F)(F)F)c3)n[nH]2)CC1	i	1	-7	22*	-14	33
CCOC(=O)c1c(C)[nH]c(C(=O)COC(=O)/C=C/c2ccc(OC(F)F)cc2)c1C	i	1	-6	-3	8	-6
